Screening data (PubChem BioAssay)
EZH2 inh – blocks human EZH2/PRC2 H3K27 methylation | AID 651548 | DELFIA TRF, 1 h | inhibition, % at 12.5 µM | 0.35% of 57,000 active | Q15910;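 active = mean inhibition of replicates at least 50% and every single replicate also reaching 50%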;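 also: dimethyl H3K27 on biotinylated H3 21-44 peptide detected by antibody; plate controls were median neutral control wells for no effect and median positive control wells for full effect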
* hit, by the source's call. Many of the other results were omitted from the sample, so hits are more common in it than they were.

SMILES | EZH2 inh
C=CC(C)(O)CC/C=C(\C)C(=O)OCC1CCC2C(C(=O)O)=COC(OC3OC(CO)C(O)C(O)C3O)C12 (stereo not given) | 0
CC(=O)Nc1ccc(NC(=O)CN(C)S(=O)(=O)c2ccc(Cl)cc2)cc1 | -4
CS(=O)(=O)Nc1ccc2c(c1)[C@H]1C[C@@H](CC(=O)NCc3ccccc3F)O[C@@H](CO)[C@H]1O2 | -7
C[C@H]1CN([C@@H](C)CO)S(=O)(=O)c2ccc(C3=CCCCC3)cc2O[C@@H]1CN(C)Cc1cccc(C(=O)O)c1 | 44
C[C@@H]1O[C@@H](O[C@@H]2CC[C@@]3(C)C(CC[C@]4(C)C3CC=C3[C@@H]5CC(C)(C)CC[C@]5(C(=O)O[C@@H]5O[C@H](CO)[C@@H](O)[C@H](O)[C@H]5O)CC[C@]34C)[C@]2(C)CO)[C@H](O)[C@H](O[C@@H]2OC[C@@H](O)[C@H](O)[C@H]2O)[C@H]1O (stereo not given in full) | -5
Cc1ccc(S(=O)(=O)N(c2cccc(N=[N+]=[N-])c2)S(=O)(=O)c2ccc(C)cc2)cc1 | 0
COc1ccc(N(CC(=O)Nc2cccc(Cl)c2Cl)S(C)(=O)=O)cc1OC | -5
Cc1cc(Oc2ccccc2)nc(SCCOc2ccccc2)n1 | 52*
CCCCCCCC/C=C/CCCCCCCC(=O)NCCO | -16
COc1cccc(NC(=O)N[C@H]2C=C[C@H](CC(=O)NCc3ccncn3)O[C@@H]2CO)c1 | 10
CCCc1c(OCCCOc2ccc(OCC(=O)O)cc2)ccc(CC=O)c1O | 55*
C[C@@H]1CN([C@H](C)CO)C(=O)Cc2cc(NC(=O)Nc3ccccc3)ccc2O[C@@H]1CN(C)Cc1ccc(C(=O)O)cc1 | 9
COC(=O)c1ccccc1NC(=O)c1cccc(NC(=O)COc2ccccc2)c1C | 17
COc1ccc(C#Cc2ccc3c(c2)[C@]2(C(=O)N3)[C@H](C(=O)O)[C@H]3C(=O)O[C@H](c4ccccc4)[C@H](c4ccccc4)N3[C@@H]2c2ccccc2OCCO)cc1 | 75*
Cc1cc(Oc2ccccc2)nc(SCC(=O)Nc2ccc(Cl)cc2Cl)n1 | 19
C[C@H]1CN([C@@H](C)CO)S(=O)(=O)c2ccc(/C=C/c3ccccc3)cc2O[C@H]1CN(C)Cc1ccccc1 | 10
O=C1O[C@H](c2ccccc2)[C@H](c2ccccc2)N2[C@H]1[C@@H](C(=O)N1CCCCCCC1)[C@]1(C(=O)Nc3ccc(C#CC4(O)CCCCCC4)cc31)[C@H]2c1ccc(OCCO)cc1 | -20
O=C(O)CCCCCC(=O)N/N=C/c1ccccc1 | 0
CCC(=O)N(C)C[C@H]1Oc2cc(C#CC3(O)CCCC3)ccc2S(=O)(=O)N([C@@H](C)CO)C[C@H]1C | 3
O=C(CSc1nnc2ccccn12)Nc1c(Cl)cc(Cl)cc1Cl | -9
CC1(C)CC[C@]2(C(=O)O[C@@H]3O[C@H](CO)[C@@H](O)[C@H](O)[C@H]3O)CC[C@]3(C)C(=CCC4[C@@]5(C)CC[C@H](O[C@@H]6O[C@H](C(=O)O)[C@@H](O[C@@H]7O[C@H](CO)[C@@H](O)[C@H](O)[C@H]7O)[C@H](O)[C@H]6O[C@@H]6O[C@H](CO)[C@@H](O)[C@H](O)[C@H]6O)C(C)(C)C5CC[C@]43C)C2C1 (stereo not given in full) | 11
O=C(CCCCCCC(=O)Nc1ccccc1O)N/N=C/c1ccc(-c2ccccc2)c(F)c1 | 51*
COc1cc(O)c(OC)c2c1C(=O)CC(c1ccccc1)O2 (stereo not given) | 77*
COc1ccc(OC(=O)N(C)C[C@@H]2OCc3ccccc3-c3ccccc3C(=O)N([C@@H](C)CO)C[C@@H]2C)cc1 | -3
COc1ccccc1NC(=O)N(C)C[C@@H]1OCc2ccccc2-c2c(n(C)c3ccccc23)C(=O)N([C@@H](C)CO)C[C@H]1C | -42
SMILES | EZH2 inh
COC(=O)c1ccccc1NC(=O)Cn1c(C)ccc1C | -8
COc1c(O[C@@H]2O[C@H](C(=O)O)[C@@H](O)[C@H](O)[C@H]2O)cc2oc(-c3ccc(O)cc3)cc(=O)c2c1O | 48
C[C@@H]1CN([C@H](C)CO)S(=O)(=O)c2ccc(-c3ccccc3)cc2O[C@H]1CN(C)Cc1cccc(F)c1 | 55*
CC(C)(C)NS(=O)(=O)c1ccc(OCC(=O)Nc2ccc(F)c(Cl)c2)cc1 | -10
O=C(C[C@H]1C[C@H]2c3cc(NC(=O)Cc4ccncc4)ccc3O[C@H]2[C@H](CO)O1)NCc1ccc(-c2ccccc2)cc1 | -18
O=C(COc1ccccc1)Nc1ccc2oc(-c3ccc(Cl)cc3)nc2c1 | -12
Cc1ccccc1-c1nc(SCC(=O)Nc2sc3c(c2C#N)CCCC3)n[nH]1 | 55*
COC(=O)c1ccccc1NC(=O)CNC(=O)c1ccccc1 | -7
O=C(CSc1n[nH]c(-c2ccc(Cl)cc2Cl)n1)Nc1cc(C(F)(F)F)ccc1Cl | 9
O=C(CCCCCCC(=O)Nc1ccccc1O)N/N=C/c1ccc(F)cc1 | -3
COC(=O)c1ccccc1NC(=O)C(C)NS(=O)(=O)c1cc(Cl)ccc1Cl (stereo not given) | 8
Cc1ccc(-c2cc3ccccn3c2C(=O)CSc2nnc(C)s2)cc1 | 53*
Cc1noc(C)c1S(=O)(=O)Nc1ccc2c(c1)CC(=O)N([C@@H](C)CO)C[C@H](C)[C@@H](CN(C)Cc1ccc(C(=O)Nc3ccccc3N)cc1)O2 | -38
Cc1nc(SCC(=O)Nc2sc3c(c2C#N)CCCC3)nc2c1CCCC2 | 27
CCOc1ccc(NC(=O)C(C)Sc2nc3ccccc3c(=O)n2-c2cccc(C)c2)cc1 (stereo not given) | -22
N#Cc1ccccc1NC(=O)COc1ccccc1[N+](=O)[O-] | -12
C[C@@H]1CN([C@H](C)CO)C(=O)Cc2cc(NS(=O)(=O)c3ccc(Cl)cc3)ccc2O[C@H]1CN(C)C(=O)Nc1ccccc1 | 17
COC(=O)C1=COC(O[C@@H]2O[C@H](CO)[C@@H](O)[C@H](O)[C@H]2O)[C@H]2[C@@H]1[C@H](OC(=O)CCc1ccc(O)cc1)C[C@]2(C)O (stereo not given in full) | 2
CNC(=O)c1cc(Oc2ccc(NC(=O)Nc3ccc(Cl)c(C(F)(F)F)c3)cc2)ccn1 | 57*
Cc1cc(C)nc(SCC(O)COc2ccc(Cl)cc2)n1 (stereo not given) | 4
CN(C)CC(=O)Nc1ccc2c(c1)[C@@H]1C[C@H](CC(=O)NCc3ccccc3F)O[C@@H](CO)[C@@H]1O2 | 1
O=C(N/N=C/c1ccc(-c2ccccc2)cc1)c1ccccn1 | 5
C[C@@H]1CN([C@@H](C)CO)C(=O)Cc2cc(NS(=O)(=O)c3cn(C)cn3)ccc2O[C@@H]1CN(C)C | 8
O=c1[nH]cnc2c1cnn2Cc1ccc(Cl)cc1 | -18
O=c1cc(-c2ccc(O)cc2)oc2c(C3OCC(O)C(O)C3O)c(O)c(C3OC(CO)C(O)C(O)C3O)c(O)c12 (stereo not given) | 58*
SMILES | EZH2 inh
O=C(NCc1cccnc1)C(=O)Nc1cccc(Cl)c1Cl | 3
COc1ccc(NC(=O)N[C@@H]2CC[C@H](CCNC(=O)Nc3cc(F)ccc3F)O[C@H]2CO)cc1 | 7
O=C(CCNc1ccc(Cl)c(C(F)(F)F)c1)c1ccccc1 | 56*
Clc1ccc2nc(SCc3csc(Nc4ccccc4)n3)oc2c1 | 42
CC(=O)N[C@@H]1CC[C@@H](CCNC(=O)C2CC2)O[C@@H]1CO | -1
O=C(C[C@H]1C[C@H]2c3cc(NC(=O)c4cccnc4)ccc3O[C@H]2[C@H](CO)O1)NCc1ccccc1 | -2
O=C(CCN1CCCCC1)NCC[C@@H]1CC[C@@H](NC(=O)C2CCOCC2)[C@@H](CO)O1 | 9
COC(=O)c1ccccc1NC(=O)c1ccc(COc2ccccc2)o1 | 53*
CC(C)C1CCC2(C)CCC(O)C(C)(O)C2C1OC(=O)/C=C/c1ccccc1 (stereo not given) | 5
Cc1ccc(S(=O)(=O)N(C)C[C@@H]2Oc3c(NC(=O)C4CCOCC4)cccc3C(=O)N([C@@H](C)CO)C[C@H]2C)cc1 | -7
O=C(OCc1ccccc1O[C@@H]1O[C@H](CO)[C@@H](O)[C@H](O)[C@H]1O)c1c(O)cccc1O[C@@H]1O[C@H](CO)[C@@H](O)[C@H](O)[C@H]1O | 2
CC(Sc1nc(-c2ccccc2)c(C#N)c(=O)[nH]1)C(=O)Nc1ccc(Cl)cc1 (stereo not given) | 46
CO[C@H]1CN(C)C(=O)c2ccc(NC(=O)Nc3ccccc3)cc2OC[C@@H](C)N(C(=O)CC2CC2)C[C@H]1C | -2
COc1ccc(COCC23N=C4SCc5ccccc5CN4[C@H](c4ccccc4O2)[C@H]3CO[Si](C)(C)C(C)(C)C)cc1 | 2
COC(=O)C1=COC(OC2OC(CO)C(O)C(O)C2O)C2C1C=CC2(O)CO (stereo not given) | 99*
